Assay results published in the supplement of paper PMC6555819.

Each sequence was assayed on RXRa homodimer (NR concentration 180 nM) (assay: PBM binding z-score (relative to random genomic background probes); higher = stronger binding; sequences stand for … in GC…GCGATTGACAGCGTAGAATGAAGG).
How it was run: (§1)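 Ligand-free nuclear receptor dimers were applied to custom Agilent 4×180K protein-binding microarrays whose double-stranded probes carried direct-repeat seeds, single-nucleotide variants, half-site ablations and random human genomic background sequences in 34-nt variable regions. Incubation lasted 1 h. Binding z-scores were computed against the random background probes from regression-normalized fluorescence.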

| Sequence | PBM binding z-score |
| --- | --- |
| CCTTACGGGTCACTCCAGGTTATAGCATCGGAGT | 4.36 |
| TTGCCTAGGTCATGGGCCAGTATACCACGCGAAC | 3.94 |
| TCTTGTAGATCAATGGTTAAGAAAGCCGAAGCCT | 0.123 |
| CCGACTGGGGCATAAGGTTACCCTAAGCCAGCCC | 1.07 |
| CCTTACTGGTCACTCCAGGTTATAGCATCGGAGT | 0.519 |
| ATCTCTAGGTCACCAAGTTCAGTGAATGCCGAAC | 4.73 |
| AGAACGAGGGCAATGAGTTGTTAGCACGGGTGGC | 0.588 |
| GCTGCTACGTCAGGTTGGTCAGCTAACGGGTACG | -0.469 |
| TAGCCTAGGTCAGACCGGGCCAGTATACGCTATA | 1.38 |
| CCGAGTAGGTTATGGGGCACTCAGGCAACGGTGA | 0.805 |
| GCTTACGGGTCAAAGGTGATAGCATGAATAGAAT | 7.79 |
| CCTACTGGGCCAAACAGGTCATTGATGCCGATAA | 1.38 |
| ATATGTAGGTTATGGGGTCATTCAGTTTGCGCAT | 6.67 |
| ATCGAAAGGTCGTGAGGTTAGTATACAGAAAGGC | 5.43 |
| GCGACTGGGGCAAAGCAGGTTTCCATAAGGTTGG | -0.342 |
| CCTACTAGGCCAAAAAGGTCATTGATGCCGATAA | 4.95 |
| GCTGCTAGGTCAACTGTTGGTCAGCTAAAGCTCG | 3.12 |
| AGAACGAGGGCACGTTGAGTTGATAGCAGAGTAG | 1.36 |
| CGTCCAGGGTCAAAGGTCAGTGAAGAGATGACGG | 9.93 |
| ATCACTAGGTAAAAGTTCAGTGAATCCCGAGGAT | 1.85 |

| Sequence | PBM binding z-score |
| --- | --- |
| CCAGATAGGTGAGAAGGTAACTCAGCCTCGATTA | 0.44 |
| ACTATTAGTTAACTTAGGGCAACCGATACGACGC | 0.532 |
| AGTCAAAGTTAACTAGGTAACGTAAGATTCAGCT | 0.258 |
| TCTTGTAGATCAAGCAGGTTAAGACAGCCTGAGT | 0.368 |
| GCTAGTTGGTAAGTAAAAGGTCACACACCGGTCG | 4.99 |
| CGAACTAGGTCATTGACAGGACAGTGAGTAGTAA | 2.42 |
| TCTTGTAGATCAATAGAGGTCAAGAAAGTGCGCT | 4.46 |
| ACTAACAGGCCAAGTTTGGGTCACTCAAACAAAG | 0.882 |
| TCTATTAGTTGAAGGGCAAACGACGAGTCCGTTT | 1 |
| GCTAGGTGGTCAGTAAAAGGTCACACACCGGTCG | 5.57 |
| ATCTCTAGGTAACAAGTACAGTGAAAGAGAGGAC | 0.349 |
| ATCTCTAGGTAAAAGCTCAGTGAATCCCGAGGAT | -0.149 |
| TTACCAAGGTGCAGGTCGTTGATCCCTCTGTAGA | 0.481 |
| AGACTGAGGTTATACGTAGATCAGGGAAGAAAGT | 2.09 |
| CAAACTAGGTCAGAGGTCAAAGTCGAGCCAACCA | 9.16 |
| GCGCGGAGGACAAGGTCAGAGCTTTGTCCGTAGA | 2.43 |
| TCTCGGAGGACACGAAAGGTCAGGGCTCGACATC | 4.39 |
| TATGCAGGGTCAAAGGCCAGAGTACGAATGTCGA | 6.81 |
| CCTAATGGGCCAAGGTCATTGATCAGTCAAAGCA | 3.73 |
| AGAACGAGGGCACGCGGAGTTGATAGCAGAGTAG | 1.66 |

The sequences below were run on THRa:RXRa (NR concentration 90 nM, RXRa partner concentration 90 nM) in the same assay as above.
How it was run: as §1

| Sequence | PBM binding z-score |
| --- | --- |
| CCTTACGGGTCACTCCAGGTTATAGCATCGGAGT | 4.89 |
| TTGCCTAGGTCATGGGCCAGTATACCACGCGAAC | 3.35 |
| TCTTGTAGATCAATGGTTAAGAAAGCCGAAGCCT | -0.193 |
| CCGACTGGGGCATAAGGTTACCCTAAGCCAGCCC | 1.79 |
| CCTTACTGGTCACTCCAGGTTATAGCATCGGAGT | 3.26 |
| ATCTCTAGGTCACCAAGTTCAGTGAATGCCGAAC | 3.89 |
| AGAACGAGGGCAATGAGTTGTTAGCACGGGTGGC | 0.64 |
| GCTGCTACGTCAGGTTGGTCAGCTAACGGGTACG | -0.38 |
| TAGCCTAGGTCAGACCGGGCCAGTATACGCTATA | 3.99 |
| CCGAGTAGGTTATGGGGCACTCAGGCAACGGTGA | 0.385 |
| GCTTACGGGTCAAAGGTGATAGCATGAATAGAAT | 3.15 |
| CCTACTGGGCCAAACAGGTCATTGATGCCGATAA | 1.39 |
| ATATGTAGGTTATGGGGTCATTCAGTTTGCGCAT | 4.35 |
| ATCGAAAGGTCGTGAGGTTAGTATACAGAAAGGC | 3.2 |
| GCGACTGGGGCAAAGCAGGTTTCCATAAGGTTGG | 1.21 |
| CCTACTAGGCCAAAAAGGTCATTGATGCCGATAA | 3.35 |
| GCTGCTAGGTCAACTGTTGGTCAGCTAAAGCTCG | 2.84 |
| AGAACGAGGGCACGTTGAGTTGATAGCAGAGTAG | 1.82 |
| CGTCCAGGGTCAAAGGTCAGTGAAGAGATGACGG | 4.54 |
| ATCACTAGGTAAAAGTTCAGTGAATCCCGAGGAT | 1.32 |

| Sequence | PBM binding z-score |
| --- | --- |
| CCAGATAGGTGAGAAGGTAACTCAGCCTCGATTA | 0.177 |
| ACTATTAGTTAACTTAGGGCAACCGATACGACGC | 1.88 |
| AGTCAAAGTTAACTAGGTAACGTAAGATTCAGCT | 0.564 |
| TCTTGTAGATCAAGCAGGTTAAGACAGCCTGAGT | 0.23 |
| GCTAGTTGGTAAGTAAAAGGTCACACACCGGTCG | 3.48 |
| CGAACTAGGTCATTGACAGGACAGTGAGTAGTAA | 2.81 |
| TCTTGTAGATCAATAGAGGTCAAGAAAGTGCGCT | 4.17 |
| ACTAACAGGCCAAGTTTGGGTCACTCAAACAAAG | 2.73 |
| TCTATTAGTTGAAGGGCAAACGACGAGTCCGTTT | 0.493 |
| GCTAGGTGGTCAGTAAAAGGTCACACACCGGTCG | 3.55 |
| ATCTCTAGGTAACAAGTACAGTGAAAGAGAGGAC | 1.12 |
| ATCTCTAGGTAAAAGCTCAGTGAATCCCGAGGAT | 0.0962 |
| TTACCAAGGTGCAGGTCGTTGATCCCTCTGTAGA | 0.675 |
| AGACTGAGGTTATACGTAGATCAGGGAAGAAAGT | 2.01 |
| CAAACTAGGTCAGAGGTCAAAGTCGAGCCAACCA | 4.3 |
| GCGCGGAGGACAAGGTCAGAGCTTTGTCCGTAGA | 2.89 |
| TCTCGGAGGACACGAAAGGTCAGGGCTCGACATC | 3.83 |
| TATGCAGGGTCAAAGGCCAGAGTACGAATGTCGA | 3.45 |
| CCTAATGGGCCAAGGTCATTGATCAGTCAAAGCA | 3.4 |
| AGAACGAGGGCACGCGGAGTTGATAGCAGAGTAG | 1.82 |
